Laboratory results published in article PMC12431657, “Discovery and mechanistic insights of dibenzoylmethane as a broad spectrum inhibitor of coronavirus” (PLOS Pathogens, 2025).
Like-named read-outs stand apart in the source and are kept apart here. Screen size: about 3,300 compounds; about 95 (3%) showed an effect of 50% or more. Many of the other results were omitted from the sample, so strong results are more common in it than they were. Peptide text beside a SMILES is read from it.

System: HCoV-229E
Design: species or system Huh-7; HTS, protection from HCoV-229E induced cell death, luminescent cell viability (CellCounting-Lite 2.0), inhibition rate
Settings: 24 h post infection, 1 h compound pre-incubation, 10 µM, inhibitor

| SMILES | 229E Inhibition rate [%] | 229E Inhibition rate (229E Inhibition rate, 24 h) [%] |
| --- | --- | --- |
| CSCC[C@H](NC(=O)[C@H](CC(C)C)NC(=O)CNC(=O)[C@H](Cc1ccccc1)NC(=O)[C@H](Cc1ccccc1)NC(=O)[C@H](CCC(N)=O)NC(=O)[C@H](CCC(N)=O)NC(=O)[C@@H]1CCCN1C(=O)[C@H](CCCCN)NC(=O)[C@@H]1CCCN1C(=O)[C@@H](N)CCCN=C(N)N)C(N)=O [Substance P] | 0 |  |
| CC[C@H](C)[C@H](N)C(=O)N[C@@H](C)C(=O)N[C@@H](CCCN=C(N)N)C(=O)N[C@@H](CCCN=C(N)N)C(=O)N[C@@H](Cc1cnc[nH]1)C(=O)N1CCC[C@H]1C(=O)N[C@@H](Cc1ccc(O)cc1)C(=O)N[C@@H](Cc1ccccc1)C(=O)N[C@@H](CC(C)C)C(=O)O [Kinetensin] (H-IARRHPYFL-OH) | 56.1 |  |
| CC(C)[C@H](NC(=O)[C@H](CC(=O)O)NC(=O)[C@H](CCCCN)NC(=O)[C@@H](N)CCCN=C(N)N)C(=O)N[C@@H](Cc1ccc(O)cc1)C(=O)O [Thymopentin] (H-RKDVY-OH) |  | 21.6 |
| N[C@H](CC(=O)O)C(=O)O [(-)-Aspartic acid] | 9.6 |  |
| Cc1c(N)nc([C@H](CC(N)=O)NC[C@H](N)C(N)=O)nc1C(=O)N[C@H](C(=O)N[C@H](C)[C@@H](O)[C@H](C)C(=O)N[C@H](C(=O)NCCc1nc(-c2nc(C(=O)NCCC[S+](C)C)cs2)cs1)[C@@H](C)O)[C@@H](O[C@@H]1O[C@@H](CO)[C@@H](O)[C@H](O)[C@@H]1O[C@H]1O[C@H](CO)[C@@H](O)[C@H](OC(N)=O)[C@@H]1O)c1cnc[nH]1 [Bleomycin (sulfate)] | 12.9 |  |
| CC(C)=CCC[C@H](C)CC=O [(S)-(-)-Citronellal] | 6.7 |  |
| C[C@@H]1CC[C@@]2(OC1)O[C@H]1C[C@H]3[C@@H]4CC=C5C[C@@H](O)C[C@@H](O[C@@H]6O[C@H](C)[C@H](O)[C@H](O[C@@H]7OC[C@@H](O)[C@H](O)[C@H]7O)[C@H]6O[C@@H]6O[C@H](CO)[C@@H](O)[C@H](O)[C@H]6O)[C@]5(C)[C@H]4CC[C@]3(C)[C@H]1[C@@H]2C [Saponin C, from Liriope muscari] | 0 |  |
| C[C@@H]1CC[C@@]2(OC1)O[C@H]1C[C@H]3[C@@H]4CC=C5C[C@@H](O)C[C@@H](O[C@@H]6O[C@H](C)[C@H](O)[C@H](O[C@@H]7OC[C@@H](O)[C@H](O)[C@H]7O)[C@H]6O[C@@H]6O[C@@H](C)[C@H](O)[C@@H](O)[C@H]6O)[C@]5(C)[C@H]4CC[C@]3(C)[C@H]1[C@@H]2C [Ophiopogonin D] |  | 50.3 |
| C[C@@H]1CC[C@@]2(OC1)O[C@H]1C[C@H]3[C@@H]4CC=C5C[C@@H](O)C[C@@H](O[C@@H]6O[C@H](C)[C@H](O)[C@H](O[C@@H]7OC[C@@H](O)[C@H](O)[C@H]7O)[C@H]6O[C@@H]6O[C@@H](C)[C@H](O)[C@@H](O)[C@H]6O)[C@]5(C)[C@H]4CC[C@]3(C)[C@H]1[C@@H]2C [Ophiopogonin D'] |  | 6.6 |
